Measured potencies and affinities stand elsewhere. A number with no mark means an inactive call.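 How the source made its calls: active means every repeat run showing a signal drop whose fitted half-maximal concentration is at most twice the top tested concentration; inconclusive means repeat runs disagree, or flat partial drop, or poor fit; inactive means the rest.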
Assay: HEK293T cytotoxicity, dose response, cytotoxicity control for miR-122 modulator project, cell-based, activator set, cherry-pick (AID 720690);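 further: 0% = neutral control wells and -100% = MG132 cytotoxic control wells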
Settings: HEK293T viability, CellTiter-Glo luminescence, 48 h; series mostly up to 26 µM; activity change, negative = cytotoxicity: at the top concentration

| SMILES | activity change, negative = cytotoxicity |
| --- | --- |
| Cc1nn(C)cc1NC(=O)C[C@H]1CC[C@H]2[C@H](COc3ccc(NC(=O)c4cccc(F)c4)cc3C(=O)N2C)O1 | -17.4% |
| COc1ccc(N2CCc3c(C)nc4c(OC)cc(OC)cc4c32)c(OC)c1 | -19.9% |
| CC(=O)N(C[C@H]1N[C@H](CO)[C@@H]1c1ccc(-c2ccccc2)cc1)C(C)C | -0.118% |
| Cc1cccc(NC(=O)Nc2ccc3c(c2)C(=O)N(C)[C@@H]2CC[C@@H](CC(=O)NCc4ccccc4Cl)O[C@H]2CO3)c1 | 8.79% |
| CCS(=O)(=O)Nc1ccc2c(c1)C(=O)N(C)[C@@H]1CC[C@@H](CC(=O)NCCCN3CCOCC3)O[C@@H]1CO2 | -12.1% |
| CN1CCN(c2ccc(Cl)cc2NC(=O)c2ccc(S(=O)(=O)N3CCCCCC3)cc2)CC1 | -2.63% |
| N#Cc1cccc(NC(=O)Nc2cccs2)c1 | -33.5% |
| COc1cccc(OCc2cc(/C=N/Nc3ccc(C(=O)O)cc3)ccc2OC)c1 | -1.78% |
| CN1C(=O)c2cc(NC(=O)Nc3cccc(Cl)c3)ccc2OC[C@@H]2O[C@H](CC(=O)NCCc3ccncc3)CC[C@H]21 | 15.3% |
| CCC(=O)Nc1ccc2c(c1)C(=O)N(C)[C@@H]1CC[C@H](CC(=O)NCCN3CCCCC3)O[C@H]1CO2 | -0.622% |
| COCC(=O)N(C)C[C@H]1Oc2cc(C#Cc3cccnc3)ccc2S(=O)(=O)N([C@@H](C)CO)C[C@H]1C | -4.33% |
| CO[C@@H]1CN(C)C(=O)c2ccc(NC(=O)c3ccc(Oc4ccccc4)cc3)cc2OC[C@H](C)NC[C@H]1C | -13.4% |
| CCCCNC(=O)Nc1nnc(-c2ccc(OCC)cc2)o1 | 7.89% |
| CCNC(=O)C[C@H]1CC[C@@H]2[C@H](COc3ccc(NC(=O)Nc4cccc(OC)c4)cc3C(=O)N2C)O1 | 2.23% |
| COc1ccc(-c2ccc3c(c2)O[C@H](CN(C)C(=O)Nc2ccccc2F)[C@H](C)CN([C@@H](C)CO)S3(=O)=O)cc1 | -12.4% |
| COCC(=O)Nc1ccc2c(c1)C(=O)N(C)[C@@H]1CC[C@H](CC(=O)NCc3ccccc3F)O[C@H]1CO2 | -13.2% |
| Cc1ccc(-c2ccc3c(c2)O[C@H](CN(C)C(=O)CC2CC2)[C@H](C)CN([C@@H](C)CO)S3(=O)=O)cc1 | -17.2% |
| CC(C)NC(=O)N1[C@H](CO)[C@@H](c2ccccc2)[C@@H]1CNC(=O)CN(C)C | -3.2% |
| C/C=C/c1ccc([C@H]2[C@@H](CO)N(C(=O)C3CC3)[C@H]2CNC(=O)NC(C)C)cc1 | 0.786% |
| COC(=O)C[C@H]1CC[C@@H]2[C@@H](COc3ccc(NC(=O)c4cscn4)cc3C(=O)N2C)O1 | -6.16% |
| COC(=O)C[C@H]1CC[C@@H]2[C@@H](COc3ccc(NC(=O)c4ccc(F)c(F)c4)cc3C(=O)N2C)O1 | -4.61% |
| COC(=O)c1c(N)nc(C)n1-c1ccc(OC)cc1 | -3% |
| COc1ccccc1NC(=O)Nc1ccc2c(c1)C(=O)N(C)[C@H]1CC[C@H](CC(=O)Nc3ccc4c(c3)COC4)O[C@@H]1CO2 | 5.52% |
| CCNC(=O)C[C@H]1CC[C@H]2[C@@H](COc3ccc(NS(C)(=O)=O)cc3C(=O)N2C)O1 | -12.4% |
| CN(C)C(=O)c1ccc(-c2ccc([C@H]3[C@@H](CO)N4CCCCN(C(=O)C5CCCC5)C[C@@H]34)cc2)cc1 | -8.32% |
| C[C@H](CO)N1C[C@H](C)[C@H](CN(C)C(=O)NC2CCCCC2)Oc2ncc(-c3cccc(C(F)(F)F)c3)cc2C1=O | -2.88% [at 23.5 µM] |
